RMI-FANCM inh: inhibitors of human RMI core complex binding to FANCM MM2; Fluorescence polarization, RMI core complex with F-MM2 peptide; hits give low values; FP signal (polarization) at 33 µM; 70,000 compounds, 0.58% hits; AID 1159607; in the data active = FP signal below about 40
* = called active by the depositor. The sample as a whole holds a higher share of hits than the screen did.

SMILES	RMI-FANCM inh
O=C(Cc1cccs1)NCc1ccc2[nH]c3c(c2c1)CCCC3	-1*
CCOc1cccc2sc(N(CCCN3CCOCC3)C(=O)c3ccc([N+](=O)[O-])o3)nc12	54
CCOC(=O)c1c(-c2ccccc2)oc2c1cc(OC(=O)c1cc(OC)cc(OC)c1)c1ccccc12	54
CCOC(=O)/C=C/C(=O)Nc1sc(C)c(C)c1C(N)=O	52
COc1c[nH]c(C(=O)Nc2ccc(F)c(Cl)c2)cc1=O	60
CCOc1c(C)cc(S(=O)(=O)Nc2ccc3c(c2)C(=O)N(CC)c2ccccc2O3)cc1C	70
Cc1cc(C)c(C#N)c(N2CCN(c3ccccc3)CC2)n1	50
Cc1ccc(C)c(OCC(=O)N2CCC(C)CC2)c1	67
CCOC(=O)c1ccc(NC(=O)Cn2c(=O)c3ccccc3c3ccccc3c2=O)cc1	64
CCOC(=O)N1CCc2c(sc(NC(=O)c3ccc(Br)s3)c2-c2nc3ccccc3s2)C1	6*
CC1(C)COc2ccc(NC(=O)c3ccc(Cl)cc3)cc2NC1=O	65
COc1ccc(C(=O)CN2CCN(CCN3C(=O)c4cccc5cccc(c45)C3=O)CC2)cc1	25*
COc1ccc(Cn2c3ccc(Cl)cc3c3nc4ccccc4nc32)cc1OC	56
Cn1c(=O)c2c(SCC(=O)NCC3CCCO3)ccnc2n(C)c1=O (configuration not stated)	53
Cc1cc(Nc2ccc(S(=O)(=O)Nc3nccs3)cc2)c2ccc(C(F)(F)F)cc2n1	60
CC1CCc2c(sc(NC(=O)/C=C/c3cccs3)c2C#N)C1 (configuration not stated)	111
NC(=O)NC(=O)Cc1nc2ccccc2s1	53
Cc1ccc(-n2c(C)nc3ccc(NS(=O)(=O)c4ccc5c(c4)CCCC5)cc3c2=O)cc1	66
Cc1ccc(C(=O)Nc2sc3c(c2-c2nc4ccccc4s2)CCN(C(C)C)C3)c(C)c1	36
O=C1/C(=C/c2ccccc2)CCC/C1=C\c1ccccc1	58
C[C@]12CC[C@@H](O)CC1CCC1C2CC[C@](C)(C(=O)O)C1/C=C1/Nc2ccccc2C1=O (some centres not stated)	38
O=C1C2CCCN2C(=O)C2CCCN12 (configuration not stated)	46
CCCN1CCCc2cc(CCNC(=O)c3cccc(OC)c3OC)ccc21	65
CCOc1ccc(NC(=O)Cc2csc(NC(=O)C3CCC(=O)N3)n2)cc1 (configuration not stated)	58
Oc1c(C(Nc2ccccn2)c2ccc3c(c2)OCO3)ccc2cccnc12 (configuration not stated)	64
SMILES	RMI-FANCM inh
CCCN1CCCc2cc(CCNS(C)(=O)=O)ccc21	24*
Cc1ccc(=O)n(S(=O)(=O)c2ccc(F)cc2F)n1	54
Oc1c(C=C2N=c3ccccc3=N2)sc(=S)n1-c1ccccc1F	23*
COc1ccc2nc(-c3ccc(OC)c(NC(=O)c4ccc(F)c(F)c4)c3)cn2n1	77
O=C(c1ccccc1)c1ccc2c3c(cccc13)CC2	62
O=c1cc(O)c2cc(Cl)ccc2o1	57
O=C(CCc1ccc(O)cc1)N/N=C\c1cc(Cl)cc(Cl)c1O	37*
Fc1cccc2sc(Nc3nc4c(F)cccc4s3)nc12	70
CC(C)CS(=O)(=O)Nc1ccc2c(c1)N(C(=O)C(C)C)CCC2	72
CCc1ccc(NC(=O)CSc2ncc(S(=O)(=O)c3ccc(C)cc3C)c(=O)[nH]2)cc1	60
COc1ccc(NC(=O)C(=O)C=C(O)c2ccccc2)cc1	50
CC(C)c1ccc(OCC(=O)N/N=C\c2ccco2)cc1	60
Cc1ccc(C(=O)NCC(c2ccsc2)N2CCCC2)cc1C (configuration not stated)	87
O=C(Nc1csc(-c2ccc(Oc3ccc(-c4nc(NC(=O)c5ccc(C(=O)c6ccccc6)cc5)cs4)cc3)cc2)n1)c1ccc(C(=O)c2ccccc2)cc1	25*
CCOC(=O)c1c(NC(C)=O)sc(C)c1C	56
CCOC(=O)c1c(-c2ccccc2)oc2c1cc(NS(=O)(=O)c1ccc(C)cc1C)c1ccccc12	60
COc1ccc(NC(=O)CSc2ccc(F)cc2)c([N+](=O)[O-])c1	9*
O=C(NCCN1CCN(c2ccccc2F)CC1)C(=O)Nc1ccc(F)cc1	65
CC(=O)N1CCc2cc(S(=O)(=O)NCCCn3nc(-c4ccco4)ccc3=O)ccc21	73
COc1ccc(OC)c(NC(=O)C(=O)NCC2(c3cccs3)CCCC2)c1	68
CC1=CC(=NS(=O)(=O)c2cccc([N+](=O)[O-])c2)C=CC1=O	-23*
Oc1ccccc1C=Nc1ccccc1SCc1csc(-c2ccc(Cl)cc2)n1	50
CCc1cc(CC)c(/C=N\O)c(CC)c1/C=N\O	60
O=[N+]([O-])c1cccc(/C=N\Nc2nc(-c3ccc(Cl)c(Cl)c3)cs2)c1	58
CC(C)CNC(=O)Nc1c[nH]c2ccccc12	60
COc1ccc(C(=O)Nc2cc(C)nn2C(C)C)cc1	71
COc1ccc(CN2CCN(C(c3ccc(F)cc3)c3ccc(F)cc3)CC2)c(OC)c1OC	65
